Only some compounds are listed: those with a hit (about 10% of all), similar ones and a draw of the others.
HEK cytotox: cytotoxic compounds in HEK 293 cells | HEK 293 viability, ATP luminescence (CellTiter-Glo), 48-72 h | Potency, µM (top dose mostly 115 µM), without a hit: at the highest dose activity change, negative = cytotoxicity, usual class: inhibitors | 6.6% of 94,000 active | AID 1345083; also: nearly all actives have a fitted effect of over 60% in size
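Viability of HEK 293 cells, plated at 250 cells/well, was judged by cellular ATP after compound treatment for 48 or 72 hr. Luminescence was imaged 10 min after CellTiter-Glo addition at room temperature.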
NPR1 antag: human Npr1 receptor antagonism; P16066; Potency, µM (doses to about 46.3 µM), for the others: top-dose activity change, negative = inhibition, usual class: inhibitors; AID 1347048; HEK293 hNpr1 GloSensor cGMP, ANP-stimulated luminescence; 1.6% of 76,000 active; calls by dose curve; also: nearly all actives have a fitted effect of over 60% in size
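Compound pre-incubated 30 min at room temperature on GloSensor-loaded HEK293 cells stably carrying hNpr1 and the pGS-40F cGMP biosensor. Stimulation uses hNppA at 0.1 nM final; luminescence is taken at baseline and 20 min post-agonist.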
NIH3T3 tox: cytotoxic compounds in NIH 3T3 cells | Potency, µM (doses to about 96.7 µM), for inactives: at the highest dose activity change, negative = cytotoxicity, usual class: inhibitors | 4.3% of 94,000 active | AID 1345082 | NIH 3T3 viability, CellTiter-Glo ATP luminescence, 48-72 h; also: nearly all actives have a fitted effect of over 55% in size
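Mouse fibroblast NIH 3T3 cells, 400 per well, received compound via pintool and were incubated for 48 or 72 hr prior to CellTiter-Glo ATP luminescence measurement.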
GPT2 inh: blocks human glutamate pyruvate transaminase 2 | 0.25% of 100,000 active | Potency, µM (titrated, usually from 57.7 µM), without a hit: top-dose activity change, negative = inhibition, most hits filed as inhibitors | Recombinant GPT2, coupled pyruvate oxidase/HRP Amplex Red fluorescence; also: nearly all actives have a fitted effect of over 60% in size
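GPT2 10ng/uL, a-KG 250uM, L-Ala 2mM, HEPES pH7.5 + 0.0001% Tween; 30 min RT. Then Amplex mix (PO/HRP/ThPP), 30 min RT dark, fluorescence. AOA 50uM used as positive control.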
FLuc inh: inhibitors of firefly (Photinus pyralis) luciferase; Potency, µM (highest dose often 115 µM), usual class: inhibitors; purified P. pyralis luciferase, luminescence, biochemical; P08659; 2.5% of 76,000 active; also: nearly all actives have a fitted effect of over 65% in size
Target sequence (P08659 whole entry, looked up): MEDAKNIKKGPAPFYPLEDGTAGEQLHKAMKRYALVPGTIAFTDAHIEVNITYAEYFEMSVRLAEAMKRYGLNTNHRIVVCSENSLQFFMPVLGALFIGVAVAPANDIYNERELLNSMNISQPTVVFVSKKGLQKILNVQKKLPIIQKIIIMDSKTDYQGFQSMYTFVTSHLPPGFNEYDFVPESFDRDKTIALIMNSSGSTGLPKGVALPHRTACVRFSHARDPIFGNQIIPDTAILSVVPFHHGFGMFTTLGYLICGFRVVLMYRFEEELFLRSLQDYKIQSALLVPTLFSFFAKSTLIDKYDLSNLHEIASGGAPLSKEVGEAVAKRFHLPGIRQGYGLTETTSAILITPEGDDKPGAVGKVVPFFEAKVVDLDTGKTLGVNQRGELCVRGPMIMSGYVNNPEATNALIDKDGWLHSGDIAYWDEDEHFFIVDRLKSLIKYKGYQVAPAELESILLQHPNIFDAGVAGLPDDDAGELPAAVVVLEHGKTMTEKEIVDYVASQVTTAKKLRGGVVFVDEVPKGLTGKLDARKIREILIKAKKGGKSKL
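Luminescence read by CCD imager after adding enzyme (10nM final) to wells holding compound, titrated in qHTS. Substrates 10uM each D-luciferin and ATP; buffer 50mM Tris acetate pH 7.5, 10mM Mg acetate, Tween-20, BSA.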
Starred values were filed as active, the others as inactive; i = inactive; ? = inconclusive; nt = no result shown; ! = a repeat was not active; [ ] = another dose, or the depositor's remark. Unless noted, calls follow the shape of the dose curve; as a rule, active = well fitted curve in the direction sought with a large enough effect; inconclusive = small, poorly fitted or top-dose-only effect, or another doubt; inactive = no such curve, though single readings can be large; an effect the other way counts as inactive or inconclusive. % is scaled to controls: 0 for no effect and ±100 for the full control effect; potency is read from the fitted curve at half-maximal effect.

SMILES | HEK cytotox | NPR1 antag | NIH3T3 tox | GPT2 inh | FLuc inh
COc1ccc(N2CCN(c3nc(C(=O)NCc4ccc(F)cc4F)cs3)CC2)cc1 | 35µM* | ? | ? | ? | i
CC(C)(C)c1nc(C(=O)N2CCCC2)n2ccncc12 | -10%[172 µM] | nt | -12%[138 µM] | i | nt
Cc1cc(-c2cc3c(nc2-c2ccccc2)nc(C(=O)NCCN(C)C)n3C)ccn1 | -24%[172 µM] | 5%[70.6 µM] | ? | -3%[88.5 µM] | i
O=C(Cc1ccccc1)Nc1ccc([C@@H](O)[C@H]2COCC(=O)N2Cc2ccc(C(F)(F)F)cc2)cc1 | ? | 0% | 79µM* | -2% | i
Cc1ccc2nc(C3CCCN(Cc4cccc(-c5cccnc5)c4)C3)[nH]c(=O)c2c1 (centres undefined) | 32µM*! | -26% | ? | 1% | i
COc1ccc(C(=O)N2CCC(c3noc(COc4ccc(F)cc4)n3)CC2)cn1 | ? | ? | ? | -8% | i
CC(C)C[C@@H]1N[C@H](C(=O)NC(C)C)Cc2cn(Cc3nccn3C)c3cccc1c23 | ? | -13%[70.6 µM] | 79µM* | 0%[88.5 µM] | i
CC(C)CNc1ccc2c(n1)C(C)(C(=O)NC(C)C)CN(Cc1ccccc1)C2 (centres undefined) | 63µM* | ? | 35µM* | 1%[88.5 µM] | i
CC(=O)N1CCN(C[C@@H]2C=C(C)[C@H](Cc3nnc(-c4cncn4C)o3)C[C@H]2C(C)C)CC1 | ? | 1% | ? | 3% | i
CNC(=O)CCn1ncc2cc(OCc3ccccc3-c3cnn(C)c3)ccc21 | ? | 1%[70.6 µM] | ? | 1%[88.5 µM] | i
CN(C)c1nccnc1OC1CCN(C(=O)CC2CCCC2)C1 (centres undefined) | ? | 6% | -7% | i | 35µM*
COc1cc(F)ccc1-c1nccc2c(=O)cc(N3CCOCC3)oc12 | -6%[172 µM] | 2%[70.6 µM] | 45µM* | 0%[88.5 µM] | i
O=C(c1ccsc1)N1CCc2c(nc3cc(-c4ccccc4Cl)[nH]n3c2=O)C1 | -12% | -13% | 40µM* | i | 35µM*
COc1ccc(-c2cc(C[C@H]3CNCC[C@H]3CC(=O)NCc3ccccc3OC)no2)cc1 | ? | -6% | 71µM* | -5% | i
COc1nc2nc(CC3CC3)n(C)c2cc1-c1ccc(N2CCOCC2)cc1 | ? | -26%[70.6 µM] | ? | -13%[88.5 µM] | i
CN(C)C[C@@H]1CN(Cc2ccccc2)C[C@H]1NC(=O)c1nn(C)c2ccccc12 | 40µM* | nt | ? | i | nt
CN1Cc2cc(F)ccc2NCCC1=O | ? | nt | -24% | nt | nt
N[C@H]1CCN2C(=O)c3cc(-c4ccccc4F)ccc3NC(=O)[C@H]12 | -17%[172 µM] | -3%[70.6 µM] | -28%[138 µM] | -10%[88.5 µM] | i
O=[S+]([O-])(NC1CCN(Cc2cccc(-c3ccc(F)c(F)c3)c2)CC1)c1ccccc1 | 28µM* | nt | 20µM* | nt | nt
COC(=O)[C@@H]1Cc2ncn(C)c2CN1S(=O)(=O)c1ccc2ccccc2c1 | -7%[172 µM] | 0%[70.6 µM] | 79µM* | i | i
O=c1n(-c2ccc(C(F)(F)F)cc2)nc2n1CCN(Cc1ccc(F)cc1)C2 | 32µM*! | -24% | 40µM* | 0% | i
CC1=C[C@@H](CNC(=O)C(C)C)[C@H](C(C)C)C[C@H]1Cc1nc2ncccc2[nH]1 | -23%[172 µM] | -5%[70.6 µM] | ? | -9%[88.5 µM] | i
Cc1cc(=O)n(CC(=O)Nc2ccc(C)c(Cl)c2)c(N2CCC(C)CC2)n1 | 32µM* | ? | ? | i | i
O=C(c1ccccc1Cl)N1CCC2(CC1)Cc1ccccc1NC2=O | 45µM* | 5% | ? | ? | i
O=c1n(-c2ccc(Cl)cc2)nc2n1CCN(Cc1ccc(C(F)(F)F)cc1)C2 | ? | nt | ? | -8% | nt
SMILES | HEK cytotox | NPR1 antag | NIH3T3 tox | GPT2 inh | FLuc inh
CC(C)CNC(=O)c1cc2n(n1)CC(c1ccc3c(c1)OCO3)OC2 (centres undefined) | 45µM* | -3% | 40µM* | i | i
CC(C)c1ccc(CC(=O)N2CCCc3ncc(C(=O)Nc4cccc(C(F)(F)F)c4)cc32)cc1 | 32µM* | -27% | ? | -11% | i
COc1ccc(-c2ccnc(N[C@H]3CO[C@H]4[C@@H]3OC[C@@H]4NC(=O)Nc3cccc(C(F)(F)F)c3)n2)cc1 | 40µM* | -5% | 40µM* | -6% | i
COc1ccccc1CN1CC[C@H](c2nc3ccc(C(F)(F)F)cc3[nH]2)C1 | 32µM* | 1%[70.6 µM] | 28µM* | ? | i
CNC(=O)c1cc(C)nc2onc(C3CCCN(C(=O)c4ccccc4F)C3)c12 (centres undefined) | -10% | nt | -26% | nt | nt
CC(C)NC(=O)c1ccc2oc(-c3cccnc3Cl)nc2c1 | -20% | nt | -13% | -2% | nt
CNC(=O)CCn1ncc2cc(OC3CCc4cccc(-c5ccc(O)c(F)c5)c43)ccc21 (centres undefined) | ? | 2% | 40µM* | i | i
CCNC(=O)N[C@H]1C[C@@H](c2nc(-c3ccc(OC(F)(F)F)cc3)no2)N(C)C1 | ? | -21%[70.6 µM] | -13%[174 µM] | i | ?
CN(c1ccccc1)c1ccc2nnc(-c3ccccn3)n2n1 | ? | 2%[70.6 µM] | ? | -5%[88.5 µM] | ?
O=C(NCCc1ccccc1F)C1CCc2nnc(C3CCN([S+](=O)([O-])c4ccccc4Cl)CC3)n21 (centres undefined) | 1% | nt | -15% | -1% | nt
O=C(NCCc1ccccc1F)c1ccc2nnc(-c3ccc(OC(F)(F)F)cc3)n2c1 | ? | nt | ? | i | nt
O=C(NCCO)c1ccc(-c2ncc3cnc(C4=CCOCC4)cn23)cc1 | i | -1%[70.6 µM] | ? | -6%[88.5 µM] | i
CC1=C[C@@H](CN(C)CCO)[C@H](C(C)C)C[C@H]1Cc1nnc(-c2ccc(C)cc2)o1 | 89µM* | -2%[70.6 µM] | ? | i | i
O=C(c1cccc(-c2ccccn2)c1)N1CCN(C(=O)C2CC2)CC1 | -13%[172 µM] | nt | -12%[138 µM] | -1%[88.5 µM] | nt
CN1CCCN(C(=O)c2ccc(Cl)cc2)c2ccccc21 | ? | -18% | ? | i | i
O=C(NCCOc1ccccc1)c1cnc2n1CCN(Cc1ccccc1O)CC2 | ? | -17%[70.6 µM] | -25%[138 µM] | i | i
COc1ccc(C(=O)Nc2ccc([C@H]3OCC(=O)N(Cc4ccc(F)cc4)[C@@H]3CO)cc2)cc1 | ? | -2% | -12% | i | 45µM*
COc1cccc(CN2Cc3nc(-c4cc(Cl)ccc4OC)ccc3OCC2=O)c1 | 100µM* | -1%[70.6 µM] | ? | 4%[88.5 µM] | i
CN(Cc1cc(C[C@@H]2C[C@H](NCc3ccccn3)C2(C)C)no1)c1ccccc1 | 56µM* | -14%[70.6 µM] | 79µM* | ? | i

Compound activity deposited in PubChem BioAssay by National Center for Advancing Translational Sciences (NCATS).
